Shown are actives, neighbours in structure and some others; about 2.7% of the full set was active somewhere.
ERa SRC1 inh = blocks coactivator binding to human estrogen receptor alpha | P03372 | TR-FRET ER-alpha LBD / SRC-1 peptide, estradiol-bound | inhibition, % at 25.6 µM | hit rate 1.7% among 86,000; in the data active = inhibition above about 50%;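 also: 0% = receptor plus peptide control and 100% = peptide only without receptor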
Target sequence (P03372 whole entry, looked up, the tested form may be a part): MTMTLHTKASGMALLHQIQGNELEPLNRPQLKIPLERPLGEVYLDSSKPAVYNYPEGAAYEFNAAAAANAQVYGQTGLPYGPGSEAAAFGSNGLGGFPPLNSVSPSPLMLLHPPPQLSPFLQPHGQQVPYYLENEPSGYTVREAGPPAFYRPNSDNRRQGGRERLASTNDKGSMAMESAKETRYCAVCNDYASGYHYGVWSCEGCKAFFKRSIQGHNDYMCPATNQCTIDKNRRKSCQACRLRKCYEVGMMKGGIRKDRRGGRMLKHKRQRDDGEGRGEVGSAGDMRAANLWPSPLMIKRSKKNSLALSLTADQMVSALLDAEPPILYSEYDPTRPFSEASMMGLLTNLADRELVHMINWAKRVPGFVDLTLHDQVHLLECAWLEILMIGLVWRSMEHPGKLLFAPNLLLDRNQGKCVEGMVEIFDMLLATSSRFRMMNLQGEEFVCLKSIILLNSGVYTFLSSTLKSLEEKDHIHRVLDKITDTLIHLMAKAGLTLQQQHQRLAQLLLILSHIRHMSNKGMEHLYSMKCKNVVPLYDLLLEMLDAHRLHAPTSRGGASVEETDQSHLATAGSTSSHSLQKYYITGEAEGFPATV
ERa coact pot = enhances coactivator binding to human estrogen receptor alpha. TR-FRET ERalpha-LBD/SRC-Cy5 coactivator binding, 2 h; 100 = basal binding, no effect. coactivator binding (% of control), % at 25.6 µM. hit rate 1.3% among 86,000; in the data active = activity above about 200%;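 also: binding measured in presence of low estradiol as agonist stimulus; 0% = peptide alone without receptor and 100% = receptor with peptide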
MRP resist rev = compounds reversing MRP-mediated drug resistance. H69AR cells + 2 uM doxorubicin, CellTiter-Glo, 72 h. differential viability (reversal), % at 10 µM. hit rate 0.04% among 85,000. AID 602;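 active = viability drop by adding the cancer drug above about 55%, with treated viability meeting a 40% cutoff, limit read from the data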;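 also: viability without doxorubicin minus viability with 2 µM doxorubicin for each compound; larger differential means the compound sensitizes cells more to doxorubicin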
ERb SRC1 inh = blocks coactivator binding to human estrogen receptor beta; Q92731; TR-FRET ER-beta LBD / SRC1-Cy5 peptide binding; receptor agonist-loaded with 1 µM estradiol; inhibition, % at 25.6 µM; hit rate 1.3% among 86,000; AID 633;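 active = compounds whose percent inhibition of the receptor-coactivator binding signal exceeds about 50% in the single-dose screen, limit read from the data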;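 also: 0% = receptor plus peptide wells without compound and 100% = peptide-only wells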
MRP1 act = activators of MRP-1; H69AR cells + doxorubicin, viability rescue, CellTiter-Glo; viability increase, % at 10 µM; hit rate 0.61% among 140,000;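 active = viability gain under doxorubicin at or above a set limit, the compound median plus 3 SD, cut at about 4.7% in these data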;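 also: MRP-1 overexpressing cells given doxorubicin 25 µM after compound pretreatment; 18-22 h compound pretreatment then 72 h with doxorubicin before readout; 0% = doxorubicin-only wells and 100% = vehicle-treated cells without doxorubicin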
The depositor's hits bear a star; x = no result shown; [ ] = dose if it differs, or a comment.

SMILES	ERa SRC1 inh	ERa coact pot	MRP resist rev	ERb SRC1 inh	MRP1 act
CCN1CCc2nc(NC(=O)c3ccc4c(c3)OCCO4)sc2C1	51*[fluorescence artefact?]	94	6	27	-2
O=C(CSc1ncn[nH]1)NCCC(c1ccccc1)c1ccccc1	1	124	3	-6	9.8*
CCOC(=O)c1sc(-c2ccc(F)cc2)cc1NC(=O)Nc1ccccc1OC	x	x	x	x	9.0*
Cc1ccc(Nc2cc(C)nc(NCc3ccccc3)n2)cc1	x	x	x	x	-5
O=C(CCCN1C(=O)c2ccccc2C1=O)Nc1c(C(=O)C2CC2)oc2ccccc12	2	111	-6	-2	-2
Cc1cccn2c(=O)c3cc(C#N)c(=O)n(CC4CCCO4)c3nc12 (centres undefined)	x	x	x	x	-2
CCOC(=O)CC(=O)CSc1nc(N)c(C#N)c(-c2ccc(Cl)cc2)c1C#N	15	220*[fluorescence artefact?]	-2	19	0
CCCCn1c(O)c(/C=C2\C=NN=C2c2ccccc2)sc1=S	x	x	x	x	4
COc1ccccc1C(=O)N1CCN(c2ccccn2)CC1	1	114	5	-2	-2
CN1C(=O)/C(=C\c2ccccc2)Sc2ccc(C(=O)N3CCN(c4ccccn4)CC3)cc21	x	x	x	x	-2
Cc1ccc(C(=O)Nc2nc3ccccc3c(=O)s2)cc1	36	192	-5	60*	-2
COc1ccc(Cc2nnc(N/N=C/c3ccc(O)cc3O)[nH]c2=O)cc1OC	x	x	x	x	6.0*
COc1ccc(C(=O)Nc2ccccc2-c2nnn(CC(=O)NCc3ccco3)n2)cc1	11	210*	0	1	-3
Cc1ccc(-c2nnc(SCC(=O)Nc3ccc4c(c3)oc3ccccc34)n2C)c(Cl)c1	5	103	-6	1	0
COc1ccc(CNc2oc(COc3ccccc3Cl)nc2C#N)cc1	0	228*[fluorescence artefact?]	3	10	-1
COc1ccc2nc(SCC(=O)N3CCCCCC3)c(C#N)cc2c1	10	108	-12	9	0
CSC(=Nc1cccc(C)c1)NC#N	x	x	x	x	-3
COc1ccc(C(=O)NCc2ccccc2)cc1Br	x	x	x	x	2
Cc1cc(N/N=C/c2ccccc2Cl)nc(NCc2ccccc2)n1	x	x	x	x	7.1*
Cc1nnc(NC(=O)COc2ccccc2)s1	-10	94	1	7	5.1*
CCC(Sc1nc2cc(OC)c(OC)cc2c2nc(C)nn12)C(=O)NCc1ccco1 (centres undefined)	50*[fluorescence artefact?]	132	12	47	x
Cc1ccc(-c2nnn(CC(=O)Nc3ccc4nn(-c5ccccc5)nc4c3)n2)o1	58*	155	x	39	2
CCN(CC)S(=O)(=O)c1cccc(C(=O)Nc2nc3cc4c(cc3s2)OCCO4)c1	2	122	-40	-1	-6
O=C(Cn1c(=O)oc2cc(S(=O)(=O)N3CCCCCC3)ccc21)NC1CCCCCCC1	36	202*	1	24	-5
N#Cc1c(N2CCCCC2)nc(N)c2c(N)nc3c(c12)CC(c1ccccc1)O3 (centres undefined)	23	217*[fluorescence artefact?]	26	29	-4
SMILES	ERa SRC1 inh	ERa coact pot	MRP resist rev	ERb SRC1 inh	MRP1 act
O=C(/C=C/c1cccc(OCc2ccccc2)c1)c1cccnc1	x	x	x	x	-6
Fc1ccc(CSc2nnc(Cc3sc(-c4ccccc4)nc3-c3ccccc3)o2)cc1	-20	274*[fluorescence artefact?]	8	-9	2
O=C(c1ccccc1NS(=O)(=O)c1cccc([N+](=O)[O-])c1)N1CCOCC1	x	x	x	x	-2
Cc1nc(=O)c(-c2ccccc2)c(C)n1-c1ccc(C(=O)O)cc1	-2	122	-5	-1	9.1*
Oc1c(C(c2cccs2)N2CCN(c3ccccc3)CC2)sc2ncnn12 (centres undefined)	-14	114	-2	-9	14*
Cc1ccc(NC(=O)CCC(=O)N/N=C/c2cccs2)cc1C	x	x	x	x	7.2*
COc1cccc(C2/C(=C(/O)c3ccncc3)C(=O)C(=O)N2CCCN2CCOCC2)c1OC (centres undefined)	4	102	-18	-5	x
NS(=O)(=O)c1cc2c(cc1Cl)NC=NS2(=O)=O	7	96	9	94*[fluorescence artefact?]	-1
CCCC(=O)Nc1c(C)n[nH]c1C	x	x	x	x	0
N#Cc1c(-c2ccco2)nc(SCC(=O)Nc2cccc(Cl)c2)[nH]c1=O	16	57	8	19	5.5*
CSc1nnc(-c2ccco2)c(-c2ccco2)n1	90*[fluorescence artefact?]	7	-23	91*[fluorescence artefact?]	-1
COc1ccc(C2SCC(=O)N2CC23CC4CC(CC(C4)C2)C3)cc1 (centres undefined)	-1	100	25	-2	-1
COc1cc(NC(=O)c2cccs2)c(C(=O)OCC(=O)NC(C)c2ccccc2)cc1OC (centres undefined)	x	x	x	x	-2
Cc1cc(S(=O)(=O)N(Cc2ccc(C(C)C)cc2)CC2CCCO2)ccc1-n1cnnn1 (centres undefined)	2	95	5	2	-3
O=C(c1cc2sccc2n1Cc1ccccc1)N1CCCc2ccccc21	-7	127	1	-3	-2
Cc1nc(=O)c(-c2ccccc2)c(C)n1-c1ccc(S(N)(=O)=O)cc1	-38	96	9	-28	6.8*
COc1ccc2cc3cc(C(=O)NCc4ccccn4)oc3nc2c1	x	x	x	x	-1
CC(C)Cn1c(=O)c(C(=O)N/N=C/c2cccc(F)c2)c(O)c2ccccc21	x	x	x	x	-5
CC(=O)Nc1nc(C)c(Oc2ccc(Cl)cc2Cl)c(=O)[nH]1	4	34	25	30	32*
Cc1ccc(-c2csc3ncn(CC(=O)N4CCOCC4)c(=O)c23)cc1C	16	68	2	78*[fluorescence artefact?]	-1
CCOc1ccc(C(=O)OCC(=O)NCc2ccco2)cc1OCC	70*[fluorescence artefact?]	81	-19	52*	-1
COc1ccc(NC(=O)C2CCC(CNc3c(N4CCC(C)CC4)c(=O)c3=O)CC2)cc1OC (centres undefined)	2	105	14	-1	1
O=C/C(=C\Nc1ccc(Cl)cn1)c1nc2ccccc2o1	54*[fluorescence artefact?]	165	7	32	-7
Cc1cccc(/C=N/NC(=O)C2CCCNC2=O)c1 (centres undefined)	x	x	x	x	-3
COc1ccc(C)c2sc(NC(=O)C3=COCCO3)nc12	93*[fluorescence artefact?]	104	2	-4	4
CSc1nc(N)nc(SCC(=O)C23CC4CC(CC(C4)C2)C3)c1C#N	x	x	x	x	-6
COc1ccc(Cn2c(=O)[nH]c3cc(C(=O)NCc4ccc5c(c4)OCO5)ccc3c2=O)cc1	51*	131	16	23	2
CCCn1c(CCC(=O)Nc2ccccc2Cc2ccccc2)nc2cc(S(=O)(=O)N3CCOCC3)ccc21	-5	116	9	0	-2

Source: PubChem BioAssay
